Bioassay records (PubChem)
An excerpt weighted towards active compounds, which were near 1.6% of everything screened.
KCNQ2 enhance: potentiators of rat KCNQ2 potassium channel | B-score at 10 µM | CHO-K1 KCNQ2, FluxOR thallium flux fluorescence; stronger effect = higher value | 0.54% of 310,000 active | O88943 | AID 2239;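 active = fluorescence ratio B-score at least 3 SD of library B-scores, with initial fluorescence B-score within 3 of them, cut at about 5.3 in these data; same plate scores as AID 2156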;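 note: B-score of peak minus minimum over baseline fluorescence ratio after K+ and Tl+ stimulus; positive B-score means potentiation of KCNQ2 with more thallium influx and brighter signal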
KCNQ2 block: inhibitors of rat KCNQ2 potassium channel | O88943 | CHO-K1 KCNQ2, FluxOR thallium flux, 20 min; stronger effect = lower value | B-score at 10 µM | 1.1% of 310,000 active;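 active = fluorescence ratio B-score at most minus 3 library SDs, with starting brightness B-score within 2 library SDs, cut at about -5.5 in these data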
Kir21 conf inh: confirmation of mouse Kir2.1 potassium channel inhibitors; 41% of 2,300 active; shares compounds with KCNQ2 enhance; Tl flux remaining, % of negative control (stronger effect = lower value), % at 10 µM; Kir2.1-expressing cells, FluxOR thallium flux fluorescence; stronger effect = lower value; AID 2032;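 active = Primary-screen hit whose thallium flux fell at least 3 control SD below untreated wells in both duplicates, with normal baseline fluorescence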;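 note: 0% = blank wells without stimulus and 100% = stimulated no-compound controls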
HEK293 Tl flux: counter-screen for Kir2.1 inhibitors: effect in parental HEK293 cells. shares compounds with KCNQ2 enhance. FluxOR thallium flux fluorescence; 0% = unstimulated blank wells. FluxOR signal as % of negative control (100 = no effect), % at 10 µM. 19% of 2,300 active;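 active = dye signal at least 3 control SD above or below untreated wells in both duplicates, raw fluorescence within 3, either direction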;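 note: percent is based on the flux ratio of peak minus minimum fluorescence over baseline F0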
CHO-K1 Tl ctr: parental CHO-K1 activity in KCNQ2 potentiator counter-screen | parental CHO-K1 cells, FluxOR thallium flux fluorescence; zero = vehicle mean+3SD, 100% = vehicle-minus-blank window | 43% of 1,200 active | shares compounds with KCNQ2 enhance | activity increase over 3SD of controls, % at 10 µM | AID 2282;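 active = signal rise of at least 3 SD above the untreated control mean, in both duplicate wells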;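 note: counter screen of KCNQ2 potentiator hits so any rise reflects channel-independent effects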
KCNQ1 sel pot: human KCNQ1 counter-target activity of KCNQ2 potentiators | activation over 3SD threshold, % at 10 µM | CHO KCNQ1 stable, FluxOR thallium flux fluorescence; beyond 3SD, as % of vehicle-control signal | AID 2283 | 28% of 1,200 active | shares compounds with KCNQ2 enhance;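 active = fluorescence ratio rise of at least 3 SD of vehicle wells above their mean, in both replicate wells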;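 note: 0% = vehicle mean plus 3 SD and 100% = vehicle minus unstimulated blank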
KCNQ2 pot confirm: rat KCNQ2 channel potentiator confirmation. AID 2287. 68% of 1,200 active. CHO-KCNQ2 cells, FluxOR thallium flux fluorescence. shares compounds with KCNQ2 enhance. potentiation, less the hit threshold, % at 10 µM;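 active = fluorescence ratio rising 3 SD or more over the vehicle control mean in both replicates, plus primary screen hit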;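 note: peak minus minimum thallium fluorescence divided by baseline after K/Tl stimulus; 0% = vehicle mean plus 3 SD and 100% = vehicle minus unstimulated blank difference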
Kir21 spec: tests whether KCNQ2 potentiators also affect mouse Kir2.1; AID 2345; 2% of 1,200 active; activity over 3SD threshold, % at 10 µM; HEK293 Kir2.1, FluxOR thallium flux fluorescence; shares compounds with KCNQ2 enhance;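 active = fluorescence ratio rise of at least 3 SD above the vehicle-control mean, seen in both replicates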;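 note: 0% = vehicle mean plus 3 SD and 100% = vehicle minus no-stimulus blank window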
KCNQ2 W236L MoA: rat KCNQ2 W236L mutant potentiation by KCNQ2 potentiators; CHO KCNQ2-W236L, automated patch clamp current; AID 2558; 10% of 940 active; current increase over 3SD of negative controls (%), stronger effect = higher value, % at 25 µM; shares compounds with KCNQ2 enhance;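 active = current increase at least 3 SD of the untreated controls above them in both duplicate recordings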
Target sequence (O88943 whole entry W236L, looked up): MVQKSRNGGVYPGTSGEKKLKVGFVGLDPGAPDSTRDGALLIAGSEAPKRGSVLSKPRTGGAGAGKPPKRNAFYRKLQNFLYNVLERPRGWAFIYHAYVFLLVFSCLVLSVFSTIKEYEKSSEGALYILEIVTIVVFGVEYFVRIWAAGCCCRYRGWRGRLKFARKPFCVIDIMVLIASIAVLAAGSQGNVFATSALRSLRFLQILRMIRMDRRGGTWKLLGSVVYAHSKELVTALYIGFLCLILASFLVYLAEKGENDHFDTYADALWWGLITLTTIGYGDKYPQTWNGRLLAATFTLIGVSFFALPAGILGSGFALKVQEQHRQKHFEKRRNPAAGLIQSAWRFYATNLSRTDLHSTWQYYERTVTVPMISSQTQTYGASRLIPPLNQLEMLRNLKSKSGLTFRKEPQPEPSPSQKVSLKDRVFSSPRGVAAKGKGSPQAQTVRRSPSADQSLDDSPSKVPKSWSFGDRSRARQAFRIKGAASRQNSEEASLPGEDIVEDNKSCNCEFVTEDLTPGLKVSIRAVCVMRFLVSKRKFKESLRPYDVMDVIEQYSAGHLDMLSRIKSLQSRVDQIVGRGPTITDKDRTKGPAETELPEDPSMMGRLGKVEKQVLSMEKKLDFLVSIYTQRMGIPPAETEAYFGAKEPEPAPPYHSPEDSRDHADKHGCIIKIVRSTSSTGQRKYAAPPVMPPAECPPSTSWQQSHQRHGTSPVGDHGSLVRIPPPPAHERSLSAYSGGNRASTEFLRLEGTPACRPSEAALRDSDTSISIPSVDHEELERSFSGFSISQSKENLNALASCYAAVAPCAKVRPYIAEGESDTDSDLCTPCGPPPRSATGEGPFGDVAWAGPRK
* = called active by the depositor; i = inactive; x = no result shown.

SMILES | KCNQ2 enhance | KCNQ2 block | Kir21 conf inh | HEK293 Tl flux | others
O=C(COC(=O)c1cc([N+](=O)[O-])ccc1N1CCOCC1)Nc1ncc(Cl)cc1Cl | x | i | x | x
COc1ccc(CCNC(=O)COc2cccc3c2OC(C)(C)C3)cc1OC | x | i | 52%* | i
COc1ccc(C(=O)c2ccc(Cl)cc2)cc1 | 0.7 | i | x | x
C=CCNC(=O)CN1C(=O)c2cccc3cccc1c23 | x | i | x | x
CCOC(=O)C1=C(c2ccccc2)NC(SCC(=O)Nc2cccc(C)c2)=C(C#N)C1c1ccco1 (stereo not given) | 0.16 | i | x | x
CCC(C(=O)NCCc1ccc(OC)cc1OC)n1nc(C)n2c(cc3occc32)c1=O (stereo not given) | 1.1 | i | x | x
COc1ccc(Cl)cc1C(=O)Nc1ccccc1N1CCN(C)CC1 | x | i | x | x
Cc1noc(C)c1S(=O)(=O)Nc1ccc(C(C)C)cc1 | x | i | x | x
CCCCCCCCCCCCCCCC[N+](C)(C)CC | x | i | 52%* | i
c1ccc(Cn2nnnc2CN2CCN(c3ncccn3)CC2)cc1 | 0.01 | i | x | x
COc1ccc(/C=C/C2=CCN(Cc3ccc(OC)cc3)CC2)cc1 | x | i | x | x
Cc1ccc(C)c(Cn2c3ccccc3c3cnn(CC(=O)NCCCN4CCCCC4)c(=O)c32)c1 | 0.21 | i | 60%* | i
COc1ccccc1S(=O)(=O)Cc1ccc(C(=O)N2CCN(c3ccccc3)CC2)o1 | x | i | x | x
CCOC(=O)N1CCN(CCC(=O)c2ccc(OC)cc2)CC1 | x | i | x | x
Cc1ccc(O)c(CNCCNCc2cc(C)ccc2O)c1 | x | i | 38%* | i
CC(Nc1ccc(Cl)cc1)c1cc(Cl)ccc1O (stereo not given) | 4.2 | i | 59%* | i
O=c1[nH]c(C2CCCN(S(=O)(=O)c3ccc(F)cc3)C2)nc2c1nnn2Cc1ccc(F)cc1 (stereo not given) | x | i | x | x
O=C(OCC(=O)N1CCCC1)c1cc(F)c(F)cc1Cl | 1.7 | i | x | x
Cc1ccc(C)c(CN2CCC(CNC(=O)Nc3ccc(C)c(C)c3)CC2)c1 | 7.6* | i | i | i | CHO-K1 Tl ctr=60*;KCNQ1 sel pot=-11;KCNQ2 pot confirm=10*;Kir21 spec=-31;KCNQ2 W236L MoA=i
Cc1ccc(C)c(OCC(O)CN2CCC(Cc3ccccc3)CC2)c1 (stereo not given) | x | i | 49%* | i
COC(=O)c1cccc(C23CC4(C2)[C@H](CN(Cc2ccc(C(F)(F)F)cc2)[C@@H]4c2ccccc2)C3c2ccc(C(F)(F)F)cc2)c1 (stereo not given in full) | 0.38 | i | x | x
CCC(=O)OCC(=O)Nc1ccc(OC)cc1[N+](=O)[O-] | x | i | x | x
Cc1ccccc1NC(=O)c1cccc2c1C(=O)N(C1CCCCC1)C2 | x | i | x | x
COc1ccccc1CCNC(=O)CNC(=O)c1ccc2ccccc2c1 | x | i | x | x
CC(C)Cn1c(SCC(=O)c2ccc(Cl)s2)nnc1-c1ccco1 | -6.8 | -6.8* | 50%* | 138%*
SMILES | KCNQ2 enhance | KCNQ2 block | Kir21 conf inh | HEK293 Tl flux | others
COc1ccc(N(CC(=O)N2CCc3ccccc3C2)S(=O)(=O)c2ccccc2)cc1 | x | i | x | x
CSc1ccc(CN(C)CC(=O)NCc2ccccc2)cc1 | x | i | x | x
COc1cc2[nH]c(C(=O)NCCc3ccccc3)cc2c(OC)c1OC | 0.23 | i | x | x
CSc1nc(-c2cccs2)c(C#N)c(=O)[nH]1 | 0.13 | i | x | x
Cc1cc(C)n(-c2ccc(C(=O)NCc3ccc(F)cc3)cc2)n1 | 1.1 | i | 22%* | i
CCc1ccc(C(C)NC(=O)C2CCCC2)cc1 (stereo not given) | 12* | i | i | i | CHO-K1 Tl ctr=9.3*;KCNQ1 sel pot=-12;KCNQ2 pot confirm=18*;Kir21 spec=-16;KCNQ2 W236L MoA=i
CC(C)Oc1ccc(C(=O)Nc2nnc(C3=COCCO3)o2)cc1 | 5.3* | i | i | i | CHO-K1 Tl ctr=91*;KCNQ1 sel pot=-7;KCNQ2 pot confirm=-2;Kir21 spec=-33;KCNQ2 W236L MoA=i
Cc1ccc2c(c1)C(=O)CC(c1ccc3c(c1)OCCO3)O2 (stereo not given) | 0.39 | i | x | x
Cc1oc2cc([N+](=O)[O-])c(O)c([N+](=O)[O-])c2c1C(=O)c1ccc(Cl)cc1 | 7.9* | i | i | 144%* | CHO-K1 Tl ctr=88*;KCNQ1 sel pot=-10;KCNQ2 pot confirm=14*;Kir21 spec=-34;KCNQ2 W236L MoA=10%*
CC(=O)C(Sc1nc(N2CCOCC2)nc(N2CCOCC2)n1)C(=O)Nc1ccccc1 (stereo not given) | 6* | i | i | i | CHO-K1 Tl ctr=10*;KCNQ1 sel pot=-4;KCNQ2 pot confirm=12*;Kir21 spec=-27;KCNQ2 W236L MoA=i
Cc1nc(-c2cc(C#N)c(Sc3ccc(Cl)cc3Cl)nc2C)cs1 | x | i | x | x
O=C(NNC(=O)C1CCCN(S(=O)(=O)c2cccc(F)c2)C1)C1CC1 (stereo not given) | x | i | x | x
COc1ccc(NC(=O)/C(Cl)=C(/Cl)S(=O)Cc2ccccc2)cn1 (stereo not given) | 12* | i | i | 64%* | CHO-K1 Tl ctr=0.3*;KCNQ1 sel pot=-15;KCNQ2 pot confirm=12*;Kir21 spec=-45;KCNQ2 W236L MoA=3.2%*
CCCCCCOC1(c2ccccc2)OC(=O)c2ccccc21 (stereo not given) | x | i | x | x
Cc1ccc(NC(=O)CN(CCc2ccccc2)S(C)(=O)=O)cc1 | x | i | x | x
COc1cc(OC)c2c(=O)cc(-c3ccccc3)oc2c1 | x | i | x | x
CC(=O)c1ccc(NC(=O)CC23CC4CC(C2)CC(n2nnc(C)n2)(C4)C3)cc1 | x | i | x | x
O=S(=O)(c1ccccc1)N(Cc1ccccc1)c1ccccn1 | x | i | i | i
COc1ccc(S(=O)(=O)NCCSCc2ccco2)cc1C | x | i | x | x
CCN(CC(=O)Nc1ccc(NC(C)=O)cc1)C(=O)c1n[nH]c(=O)c2ccccc12 | x | i | x | x
CCCCn1c(N)c(N(CC(C)C)C(=O)CCCc2cccs2)c(=O)[nH]c1=O | 1.8 | i | x | x
